KB-V1 MDR tox: kills drug-selected multidrug resistant KB-V1 cells. KB-V1 MDR cells viability, CellTiter-Glo, 72 h. Potency, µM (titrated, usually from 46.1 µM), usual class: cytotoxic. actives 3.4% (n = 400,000). AID 1347076; note: nearly all actives have a fitted effect of over 60% in size
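Luminescent ATP read-out (CellTiter-Glo, 10 min) measures survival of drug-selected KB-V1 MDR cells after 72 h, 37 degrees C compound exposure. Medium: phenol-red-free DMEM, 10% FBS. Values from fitted concentration-response curves.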
RORg inh: inhibitors of mouse ROR gamma transcriptional activity; Drosophila S2 Gal4-RORgamma UAS-luciferase reporter, 20 h; Potency, µM (doses to about 53.6 µM), usual class: inhibitors; actives 5.4% (n = 310,000); note: nearly all actives have a fitted effect of over 60% in size
Target sequence (P51450 whole entry, looked up, the tested form may be a part): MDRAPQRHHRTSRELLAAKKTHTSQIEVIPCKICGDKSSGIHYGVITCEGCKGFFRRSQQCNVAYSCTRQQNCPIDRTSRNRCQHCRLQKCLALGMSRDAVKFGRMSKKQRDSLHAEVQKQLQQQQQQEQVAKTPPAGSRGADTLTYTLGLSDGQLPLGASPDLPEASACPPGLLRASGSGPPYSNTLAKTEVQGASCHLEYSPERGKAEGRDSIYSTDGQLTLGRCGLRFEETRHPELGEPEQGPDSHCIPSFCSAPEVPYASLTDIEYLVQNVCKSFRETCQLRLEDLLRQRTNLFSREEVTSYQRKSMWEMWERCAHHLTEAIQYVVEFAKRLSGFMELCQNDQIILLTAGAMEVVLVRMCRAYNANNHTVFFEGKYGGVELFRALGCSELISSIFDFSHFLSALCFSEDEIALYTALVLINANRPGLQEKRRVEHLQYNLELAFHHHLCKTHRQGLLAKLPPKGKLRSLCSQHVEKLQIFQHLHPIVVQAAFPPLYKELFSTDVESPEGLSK
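A Gal4/UAS one-hybrid system in insect cells: metallothionein-promoter Gal4–ROR gamma fusion plus Photinus luciferase reporter. Copper sulfate 700 uM final, 20 hr ambient incubation, luminescent detection after 10 min with reagent.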
KB-3-1 tox: KB-3-1 parental cell cytotoxicity; KB-3-1 viability, CellTiter-Glo ATP luminescence, 72 h; Potency, µM (series often up to 46.1 µM), hits mostly cytotoxic; actives 1.4% (n = 400,000); AID 1347075; note: nearly all actives have a fitted effect of over 60% in size
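KB-3-1 parental drug-naive adenocarcinoma cells in DMEM/10% FBS, incubated 72 h at 37 C with pin-transferred compounds across a concentration series. Viability by CellTiter-Glo luminescence; concentration-response curves fitted after normalization.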
Gal4-VP16 FLuc: Gal4-VP16 reporter inhibition counter-screen; Drosophila S2 Gal4-VP16 UAS-luciferase, luminescence, 20 h; Potency, µM (series often up to 53.6 µM), usual class: inhibitors; actives 3.5% (n = 310,000); AID 2546;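 note: Gal4-VP16 expression switched on by copper sulfate through the metallothionein promoter; nearly all actives have a fitted effect of over 50% in size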
SW480 rerep: inducers of DNA re-replication in SW480 colon cancer cells; actives 1.8% (n = 340,000); SW480 DNA re-replication, Hoechst DNA content imaging, 48 h; Potency, µM (titrated, usually from 46.1 µM), actives largely listed as activators; note: nearly all actives have a fitted effect of over 55% in size
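250 cells/well; 23 nL cpd via pin tool; 48 hr, 37 C, 5% CO2; Hoechst 40 min; imager read of total nuclear intensity, ex 405/em 500-530 nm.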
MCF10A rereplic: DNA re-replication induction in MCF 10a cells; AID 624296; MCF 10A DNA re-replication, Hoechst nuclear intensity, 48 h; actives 2.9% (n = 350,000); Potency, µM (series often up to 46.1 µM), hits mostly activators; note: nearly all actives have a fitted effect of over 50% in size
Of the large screens only hits and unclear results are named; the others gave an inactive call. This is a sample that favours compounds with a hit; in the whole collection about 10% have one here. Calls come from the whole dose curve; as a rule, active = well fitted curve in the direction sought with a large enough effect; inconclusive = small, poorly fitted or top-dose-only effect, or another doubt; inactive = no such curve, though single readings can be large; an effect the other way counts as inactive or inconclusive.

CN(C)C(=O)CSc1nc2ccc(N3C(=O)c4ccccc4C3=O)cc2s1	none
COc1cccc([C@@H]2Oc3ccc(OC)cc3/C(=N/O[C@@H](C)c3cc(-c4c(C)cc(C)cc4C)no3)[C@@H]2O)c1	none (no result: KB-V1 MDR tox, KB-3-1 tox, SW480 rerep, MCF10A rereplic)
Cc1cc2ncn(CCOc3ccccc3)c2cc1C	KB-V1 MDR tox 23µM, RORg inh 13µM
O=C(NCc1cccnc1)/C(=C\c1ccc(-c2ccc(Br)cc2)o1)S(=O)(=O)c1ccccc1	KB-V1 MDR tox 7.3µM, RORg inh inconclusive, KB-3-1 tox inconclusive, Gal4-VP16 FLuc inconclusive, SW480 rerep 15µM, MCF10A rereplic 7.3µM
CC(=O)OCC1OC(OC2C[C@]3(C)C(CC(O)C4C([C@](C)(CCC=C(C)C)OC5OC(CO)C(O)C(O)C5O)CC[C@]43C)[C@@]3(C)CCC(O)C(C)(C)C23)C(O[C@@H]2OC(C)C(O)C(O)C2O)C(O)C1O (stereo not given in full)	MCF10A rereplic 0.517µM (no result: RORg inh, Gal4-VP16 FLuc)
COc1ccc(Cl)cc1NC(=O)c1noc2c1CCc1ccccc1-2	none (no result: RORg inh, Gal4-VP16 FLuc, SW480 rerep, MCF10A rereplic)
N#Cc1ccc(CN2CCC3(CC2)CCN(C(=O)c2ccncc2)CC3)cc1	none (no result: KB-V1 MDR tox, KB-3-1 tox, SW480 rerep, MCF10A rereplic)
O=C(Nc1ccc2oc(-c3ccccc3)nc2c1)c1ccco1	KB-V1 MDR tox 23µM, RORg inh inconclusive
COc1ccc(CCNC(=O)c2cc([N+](=O)[O-])cc([N+](=O)[O-])c2)cc1OC	none
N#Cc1ccc(C(=O)NCc2ccc3c(c2)CCN3C(=O)c2ccc(F)cc2)cc1	none (no result: RORg inh, Gal4-VP16 FLuc, SW480 rerep, MCF10A rereplic)
CCOC(=O)c1c(C)[nH]c(C(=O)CN2C(=O)NC(C)(c3ccc4ccccc4c3)C2=O)c1C (stereo not given)	KB-V1 MDR tox 10.3µM
Cc1ccc(-c2nn(CC(=O)NCc3ccccc3)c3c2cnc2ccc(F)cc23)cc1C	none (no result: RORg inh, Gal4-VP16 FLuc, SW480 rerep, MCF10A rereplic)
Cc1cccc(NC(=O)c2ccc3snnc3c2)c1C	KB-V1 MDR tox inconclusive (no result: RORg inh, Gal4-VP16 FLuc, SW480 rerep, MCF10A rereplic)
COc1ccc(NC(=O)c2sc3nc(C)cc(C)c3c2N)cc1	SW480 rerep inconclusive, MCF10A rereplic inconclusive
O=C(CCl)N(c1ccccc1)c1c[nH]c2ccccc12	KB-V1 MDR tox 16µM, RORg inh 14µM, KB-3-1 tox 16µM, Gal4-VP16 FLuc inconclusive, SW480 rerep inconclusive, MCF10A rereplic 15µM
O=c1c(CCc2ccccc2)nc2cnc(N3CCOCC3)nc2n1C1CC1	none (no result: KB-V1 MDR tox, KB-3-1 tox, SW480 rerep, MCF10A rereplic)
N#Cc1c(NC(=O)CSc2nnnn2C2CCCCC2)sc2c1CCCC2	KB-V1 MDR tox 23µM
COc1cc(NC(=O)Cn2c(-c3ccccc3)cc(C(C)=O)c2C)cc(OC)c1	none (no result: RORg inh, Gal4-VP16 FLuc, SW480 rerep, MCF10A rereplic)
CCCCOC(=O)c1ccc(-c2ccc(/C=N/NC(=S)NCC)o2)cc1	RORg inh 0.35µM, Gal4-VP16 FLuc 2.5µM, SW480 rerep inconclusive, MCF10A rereplic inconclusive
S=C(Nc1cccc(Cl)c1)N(CCCN1CCCC1)Cc1cccn1Cc1ccc(Cl)cc1	KB-V1 MDR tox 12µM, RORg inh 18µM, KB-3-1 tox inconclusive, Gal4-VP16 FLuc inconclusive, MCF10A rereplic inconclusive
COCCNC(=S)N(CCc1c(C)[nH]c2ccc(F)cc12)Cc1cccs1	KB-V1 MDR tox inconclusive, RORg inh 7.9µM, Gal4-VP16 FLuc inconclusive
COc1cc(CN2CCc3ccccc3C2)cc([N+](=O)[O-])c1O	none
COn1c(SCc2ccccc2)nc2ccccc2c1=O	MCF10A rereplic inconclusive
CCOC(=O)C1CCCN(CC(O)COc2ccc(OC)cc2C(C)(C)C)C1 (stereo not given)	none
Cn1ccnc1SCc1cc(=O)[nH]c2ccccc12	none
CCn1c(SCC(=O)Nc2cccc(OC)c2)nnc1-c1ccc(Cl)cc1	KB-V1 MDR tox 12µM, KB-3-1 tox inconclusive
O=c1[nH]c(SCc2nc3c(cnn3-c3ccccc3)c(=O)[nH]2)nc2ccccc12	KB-V1 MDR tox inconclusive, KB-3-1 tox 2.1µM, MCF10A rereplic inconclusive
C=C(C)C(O)/C=C/C=C/c1ccccc1 (stereo not given)	none (no result: KB-V1 MDR tox, KB-3-1 tox, SW480 rerep, MCF10A rereplic)
CCCCc1ccc(NC(=S)N2CCN(C(=O)OCC)CC2)cc1	RORg inh 1.26µM, Gal4-VP16 FLuc inconclusive
CCN(CC)C(=O)CC(c1ccc(OC)cc1)c1c(OC)cc(OC)c2c(-c3ccccc3)cc(=O)oc12 (stereo not given)	RORg inh inconclusive (no result: KB-V1 MDR tox, KB-3-1 tox, SW480 rerep, MCF10A rereplic)
Cc1ccc2c(c1)N(C(=O)Nc1cccc(C)c1C)CCO2	none (no result: RORg inh, Gal4-VP16 FLuc, SW480 rerep, MCF10A rereplic)
CC1S/C(=N/N=C/c2cccs2)NC1=O (stereo not given)	RORg inh 2.2µM, Gal4-VP16 FLuc 7.1µM
